The panel holds about 83,000 compounds, 20% with a hit somewhere; the sample as a whole holds those more often.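 Activity criterion: percent growth below 10, measured after cells in 96-well plates were exposed to a single compound concentration for 48 hours.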 Activity calls are given as the source filed them.
Tested on: T-47D breast
Assay: NCI-60 one-dose screen, 48 h (100 = growth as untreated, 0 = no growth, -100 = all killed)
Conditions: 10 µM unless noted

Row | Structure (SMILES) | growth
1 | O=C(Cn1c(-c2ccccc2)nc2ccccc21)N=Nc1c(O)[nH]c2ccc(Cl)cc12 | -29.8% (active)
2 | Cn1cc(-c2cc(N)n3nc(-c4c[nH]c5ccc(Cl)cc45)cc3n2)c2cccnc21 | -65.9% (active)
3 | COc1ccc(NC(=O)N/N=C/c2c[nH]c3ccccc23)cc1 | 43.3% (inactive)
4 | C[C@H]1[C@@H](CC(=O)N[C@@H](Cc2coc3ccccc23)B(O)O)O[C@@H]2OC3(C)CC[C@H]4[C@H](C)CC[C@@H]1[C@@]24O3 | 27.1% (inactive)
5 | CCCCCCCCc1cccc(CC(=O)Nc2ccc(C)cc2C(=O)O)c1 | 65.6% [25 µM] (inactive)
6 | CC(C)(C)C(=O)c1c2c(c3ccc4c5ccccc5ccc4n13)C(=O)c1ccccc1C2=O | 95.6% (inactive)
7 | CN(C)CCCc1ccc(Nc2cnn(C)c(=O)c2Cl)cc1 | 98.2% (inactive)
8 | N#Cc1cc(-c2ccnc(Nc3ccc(N4CCN(C5COC5)CC4)cc3)n2)ccc1N1CCCC1 | 91% (inactive)
9 | O=C(c1ccc(Cl)cc1)C1[C@H](c2ccccc2Cl)[C@@H](c2ccccc2)NC12C(=O)Nc1ccc(Br)cc12 (some centres undefined) | -83.4% (active)
10 | C=CCSc1nnc(-c2ccc(-c3nc4ccccc4[nH]3)cc2)o1 | 4.02% (active)
11 | CCCN(CCC)S(=O)(=O)c1ccc(C(=O)O)cc1.CCCN(CCC)S(=O)(=O)c1ccc(C(=O)O)cc1.[Cl][Pt+2][Cl].[NH2-].[NH2-] | 26.3% (inactive)
12 | O=C(Cc1c(-c2cccc([N+](=O)[O-])c2)n(-c2ncnc3c2c(-c2ccccc2)c(-c2ccccc2)n3Cc2ccccc2)[nH]c1=O)c1ccc(Cl)c(Cl)c1 | 0.846% (active)
13 | Cn1cc(-c2cc(N)n3nc(-c4c[nH]c5ccccc45)cc3n2)c2ccccc21 | -56.6% (active)
14 | Clc1ccc(-c2nc3ccc(-c4nnc(SCc5ccccc5)o4)cc3[nH]2)cc1 | 7.8% (active)
15 | N#CC1=C(c2ccco2)Nc2c(c(-c3ccccc3)nn2-c2ccccc2)C12C(=O)Nc1ccc(Cl)cc12 (centres undefined) | 26.6% (inactive)
16 | Cc1ccc(/C=C/C(=O)c2ccc(S(=O)(=O)NCCNc3nc(N(C)C)nc(N4CCOCC4)n3)cc2)cc1 | 69.6% (inactive)
17 | Cc1nc2sccn2c1-c1nnc(SCc2ccccc2)o1 | 74.5% (inactive)
18 | Cc1nc2sccn2c1-c1nnc(SCC(C)C)o1 | 59.4% (inactive)
19 | CN(CCSSCCN1CCOCC1)C(=O)Oc1cc2c(c3ccccc13)[C@H](CCl)CN2C(=O)c1cc2cc(OCCCN3CCC3)ccc2[nH]1 | -41.9% (active)
20 | O=C1/C(=C/c2cnc(-c3ccccc3)s2)SC(=S)N1Cc1ccc2c(c1)OCO2 | 47.4% (inactive)
21 | O=C(Cn1c(-c2ccccc2)nc2ccccc21)N=Nc1c(O)[nH]c2ccc(Br)cc12 | -59.4% (active)
22 | COc1ccc(N=Nc2c(N)nn3c(N)c(C#N)c(-c4ccc(C)cc4)nc23)cc1 | 7.1% (active)
23 | O=C1Nc2cc(-c3ccc(NS(=O)(=O)c4ccc(C(F)(F)F)cc4)cc3)ccc2/C1=C/c1ccc[nH]1 | 18.1% (inactive)
24 | COC(=O)c1c(C(=O)OC)c2c3ccccc3c3ccccc3n2c1C(=O)C(F)(F)F | 101% (inactive)
25 | COc1cccc(-c2ccc(/C=N/NC(=O)c3[nH]c4ccc(Br)cc4c3-c3ccccc3)s2)c1 | 52.9% (inactive)
26 | COc1ccc(NC(=O)CSc2nnc(-c3ccc(-c4nc5ccccc5[nH]4)cc3)o2)cc1 | 78.6% (inactive)

Tested on: BT-549 breast
Assay: as above
Conditions: 10 µM unless noted

Row | Structure (SMILES) | growth
27 | COc1ccc2[nH]c(=O)cc(-n3ncc(C(=O)/C=C/c4cc(OC)c(OC)c(OC)c4)c3C)c2c1 | -57.2% (active)
28 | COc1ccccc1NC(=O)c1ccc(NC(=O)CCl)s1 | -57.7% (active)
29 | Cc1ccc(C(C)C)cc1Oc1cccc(-c2c(-c3ccc(C(F)(F)F)cc3)ncn2C2CCNCC2)n1 | -98.6% (active)
30 | O=C(c1ccc(O)cc1)C1[C@H](c2ccc(Cl)cc2)[C@@H](c2ccccc2)NC12C(=O)Nc1ccccc12 (some centres undefined) | -50.7% (active)
31 | COc1c(B(O)O)cccc1-c1nc2ccc3cn[nH]c3c2c2c1CCCC2 | 30.7% (inactive)
32 | COc1ccc(S(=O)(=O)Nc2ccc(-c3ccc4c(c3)NC(=O)/C4=C\c3ccc[nH]3)cc2)cc1OC | 13.3% (inactive)
33 | Cc1ccc2c(c1)nc(-c1ccccc1)n2CC(=O)N=Nc1c(O)[nH]c2ccc(Cl)cc12 | -72% (active)
34 | Cc1nn(-c2ccccc2)c2nc(C)n(CC(=O)N/N=C/c3ccccc3O)c(=O)c12 | 37.2% (inactive)
35 | Cc1cc(C)c2[nH]c(=O)c(C(c3nnnn3Cc3ccc4c(c3)OCO4)N3CCN(C)CC3)cc2c1 (centres undefined) | 106% (inactive)
36 | FC(F)(F)CN1CCN(CCn2c(C(F)(F)F)cc3c(Cl)ncnc32)CC1 | -27.2% (active)
37 | O=C1NC(=NC23CC4CC(CC(C4)C2)C3)N/C1=C\c1ccc2ncccc2c1 | 16.2% (inactive)
38 | COc1cc2cc(C(=O)N3C[C@@H](CCl)c4c3cc(OC(=O)N(CCC(=O)N3CCN(C)CC3)C3CCCCC3)c3ccccc43)[nH]c2c(OC)c1OC | -94.4% (active)
39 | O=C(Cn1c(-c2ccccc2)nc2ccccc21)N=Nc1c(O)[nH]c2ccc(Cl)cc12 | -53% (active)
40 | Cn1cc(-c2cc(N)n3nc(-c4c[nH]c5ccc(Cl)cc45)cc3n2)c2cccnc21 | -77.1% (active)
41 | COc1ccc(NC(=O)N/N=C/c2c[nH]c3ccccc23)cc1 | 19.1% (inactive)
42 | C[C@H]1[C@@H](CC(=O)N[C@@H](Cc2coc3ccccc23)B(O)O)O[C@@H]2OC3(C)CC[C@H]4[C@H](C)CC[C@@H]1[C@@]24O3 | -72.8% (active)
43 | CCCCCCCCc1cccc(CC(=O)Nc2ccc(C)cc2C(=O)O)c1 | 73.6% [25 µM] (inactive)
44 | CC(C)(C)C(=O)c1c2c(c3ccc4c5ccccc5ccc4n13)C(=O)c1ccccc1C2=O | 101% (inactive)
45 | CN(C)CCCc1ccc(Nc2cnn(C)c(=O)c2Cl)cc1 | 115% (inactive)

Row | Structure (SMILES) | growth
46 | N#Cc1cc(-c2ccnc(Nc3ccc(N4CCN(C5COC5)CC4)cc3)n2)ccc1N1CCCC1 | 34.1% (inactive)
47 | O=C(c1ccc(Cl)cc1)C1[C@H](c2ccccc2Cl)[C@@H](c2ccccc2)NC12C(=O)Nc1ccc(Br)cc12 (some centres undefined) | -95.1% (active)
48 | C=CCSc1nnc(-c2ccc(-c3nc4ccccc4[nH]3)cc2)o1 | 83.5% (inactive)
49 | CCCN(CCC)S(=O)(=O)c1ccc(C(=O)O)cc1.CCCN(CCC)S(=O)(=O)c1ccc(C(=O)O)cc1.[Cl][Pt+2][Cl].[NH2-].[NH2-] | -78.8% (active)
50 | O=C(Cc1c(-c2cccc([N+](=O)[O-])c2)n(-c2ncnc3c2c(-c2ccccc2)c(-c2ccccc2)n3Cc2ccccc2)[nH]c1=O)c1ccc(Cl)c(Cl)c1 | 63.7% (inactive)
51 | Cn1cc(-c2cc(N)n3nc(-c4c[nH]c5ccccc45)cc3n2)c2ccccc21 | -92.5% (active)
52 | Clc1ccc(-c2nc3ccc(-c4nnc(SCc5ccccc5)o4)cc3[nH]2)cc1 | 58.7% (inactive)
53 | N#CC1=C(c2ccco2)Nc2c(c(-c3ccccc3)nn2-c2ccccc2)C12C(=O)Nc1ccc(Cl)cc12 (centres undefined) | 15.4% (inactive)
54 | Cc1ccc(/C=C/C(=O)c2ccc(S(=O)(=O)NCCNc3nc(N(C)C)nc(N4CCOCC4)n3)cc2)cc1 | 97.3% (inactive)
55 | Cc1nc2sccn2c1-c1nnc(SCc2ccccc2)o1 | 119% (inactive)
56 | Cc1nc2sccn2c1-c1nnc(SCC(C)C)o1 | 88.7% (inactive)
57 | CN(CCSSCCN1CCOCC1)C(=O)Oc1cc2c(c3ccccc13)[C@H](CCl)CN2C(=O)c1cc2cc(OCCCN3CCC3)ccc2[nH]1 | -52.5% (active)
58 | O=C1/C(=C/c2cnc(-c3ccccc3)s2)SC(=S)N1Cc1ccc2c(c1)OCO2 | 69.2% (inactive)
59 | O=C(Cn1c(-c2ccccc2)nc2ccccc21)N=Nc1c(O)[nH]c2ccc(Br)cc12 | -53.7% (active)
60 | COc1ccc(N=Nc2c(N)nn3c(N)c(C#N)c(-c4ccc(C)cc4)nc23)cc1 | 56.2% (inactive)
61 | O=C1Nc2cc(-c3ccc(NS(=O)(=O)c4ccc(C(F)(F)F)cc4)cc3)ccc2/C1=C/c1ccc[nH]1 | -8.7% (active)
62 | COC(=O)c1c(C(=O)OC)c2c3ccccc3c3ccccc3n2c1C(=O)C(F)(F)F | 106% (inactive)
63 | COc1cccc(-c2ccc(/C=N/NC(=O)c3[nH]c4ccc(Br)cc4c3-c3ccccc3)s2)c1 | -26.9% (active)
64 | COc1ccc(NC(=O)CSc2nnc(-c3ccc(-c4nc5ccccc5[nH]4)cc3)o2)cc1 | 27.3% (inactive)

Source: PubChem BioAssay (NCI)
